LASV entry inh = Lassa virus entry inhibition. Lassa virus pseudotype entry inhibition, cell reporter. Potency, µM (titrated, usually from 37.9 µM), inactives show top-dose activity change, negative = inhibition, actives largely listed as inhibitors. 300,000 tested, 1.2% active. AID 540256; calls by dose curve; tested in HEK293 cells; also: potency is read from the fitted curve at half-maximal effect; % is scaled to controls: 0 for no effect and ±100 for the full control effect; nearly all actives have a fitted effect of over 50% in size
SARS PLpro yeast = blocks SARS-CoV papain-like protease in a yeast assay; S. cerevisiae expressing SARS-CoV PLpro, growth rescue; Potency, µM (titrated, usually from 32.9 µM), for inactives: at the top dose activity, positive = growth rescue, usual class: activators; 330,000 tested, 0.19% active; calls by dose curve; also: potency is read from the fitted curve at half-maximal effect; 0% is about no effect; nearly all actives have a fitted effect of over 55% in size
HCMV inh = blocks human cytomegalovirus replication; HFF cells, HCMV-luciferase reporter, 72 h; active compounds read low; activity change, negative = inhibition, % at 57.5 µM; 410,000 tested, 4.5% active; in the data active = activity change below about -60%; inconclusive = no clear call, values can overlap the other calls; inactive = above about -39%; also: % is scaled to controls: 0 for no effect and ±100 for the full control effect
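Screen run at 2 compound doses on HFFs infected with reporter HCMV, MOI 1 PFU/cell. Luciferase activity from cell lysates at 72 h post infection gave inhibition relative to buffer-only and Salinomycin wells.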
FMDV antiviral = foot and mouth disease virus antiviral activity. 410,000 tested, 1.2% active. FMDV antiviral cell-based qHTS. Potency, µM (titrated, usually from 57.9 µM), for the others: top-dose activity change, negative = inhibition, most hits filed as inhibitors. AID 1159524; calls by dose curve; tested in HEK293T cells; also: read-out not given here; potency is read from the fitted curve at half-maximal effect; % is scaled to controls: 0 for no effect and ±100 for the full control effect; nearly all actives have a fitted effect of over 45% in size
HCV inh = inhibitors of hepatitis C virus infection. Huh7.5.1 HCVcc-Cre infection, luciferase reporter, 44 h. Potency, µM (top dose mostly 41.8 µM), for the others: at the top dose activity change, negative = inhibition, most hits filed as inhibitors. 340,000 tested, 3.4% active. AID 651820; active = well fitted inhibition curve with a large enough effect; inconclusive = small, poorly fitted or top-dose-only effect, or another doubt; inactive = no such curve, though single readings can be large or run the other way; also: potency is read from the fitted curve at half-maximal effect; % is scaled to controls: 0 for no effect and ±100 for the full control effect
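Whole-lifecycle infectious HCVcc-Cre system; cells 1,000/well, compound then virus (~0.5 moi) added 4 h after plating, 44 h culture. Luciferase read 15 sec following 15 min substrate incubation, room temp.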
Marburg entry inh = blocks Marburg virus binding to or entry into cells | AID 540276 | Marburg virus pseudotyped entry inhibition, cell reporter | 300,000 tested, 1.8% active | Potency, µM (highest dose often 37.8 µM), inactives show at the top dose activity change, negative = inhibition, hits mostly inhibitors; calls by dose curve; tested in HEK293 cells; also: potency is read from the fitted curve at half-maximal effect; % is scaled to controls: 0 for no effect and ±100 for the full control effect
* marks the source's active call; other numbers are inactive results; ? = inconclusive; / = not tested or not shown; ! = not confirmed by another sample; [ ] = dose if it differs, or a comment. An excerpt weighted towards active compounds, which were near 8% of everything screened.

SMILES	LASV entry inh	SARS PLpro yeast	HCMV inh	FMDV antiviral	HCV inh	Marburg entry inh
O=C1CC(c2nc3ccccc3n2CCC2CCCCC2)CN1c1ccccc1Cl (stereo not drawn)	?	/	-1	-25%	/	?
CN1CCc2nc(SCc3ccccc3Br)c(C#N)cc2C1	-13%	0%	-20	-2%	7.9µM*	-8%
CC(=O)OCc1cnc(C)c2oc(=O)c(C(=O)Nc3cc(F)ccc3C)cc12	4%[46.1 µM]	/	9	-14%	/	2%[46.1 µM]
CCN(CC)c1ccc(NC(=O)CN2CCN(S(=O)(=O)c3ccc(C(C)C)cc3)CC2)cc1	?	/	-10	-20%	/	/
CCOc1cc(C(=O)Nc2cc(C)ccn2)cc(OCC)c1OCC	?	-43%	-95*	-30%	?	?
COc1ccc(N2C(=O)C(=O)N(c3ccc(OC)cc3)P2(=O)N(CCCl)CCCl)cc1	-1%[46.1 µM]	/	-75*	-14%	9%	-2%[46.1 µM]
CCN(CC)CCCNC(=O)c1oc2ccc(S(=O)(=O)N3CC(C)CC(C)C3)cc2c1C (stereo not drawn)	?	1%	-98*	15%	22µM*	10µM*
C=CC1CN2CCC1CC2[C@@H](OC(=O)c1ccc(OC)cc1)c1ccnc2ccccc12 (stereo partly drawn)	?	5%	-20	?	20%	11µM*
COc1cccc(Cn2c(CNS(=O)(=O)c3ccc(C(C)(C)C)cc3)nc3cccnc32)c1	-3%[46.1 µM]	/	4	30%	/	/
CN(C)S(=O)(=O)c1cccc(NC(=O)c2ccc(S(=O)(=O)N3CCCC3)cc2)c1	1%	-3%	-16	0%	10µM*	0%
Cc1cc(C)cc(NC(=O)C(=O)NCC(c2ccc3c(c2)OCO3)N2CCOCC2)c1 (stereo not drawn)	-20%[46.1 µM]	/	-17	-21%	/	/
CC(C)=CCC/C(C)=C/CNC(=O)C[C@H]1C[C@H](C(=O)N(C(C)C)C(C)C)[C@@]2(C)c3[nH]c4cc(CCC(=O)N(C)C)ccc4c3CCN2C1=O	/	-1%	-15	?	10µM*	/
CC[C@@]1(O)C(=O)OCc2c1cc1n(c2=O)Cc2cc3ccccc3nc2-1	?	-3%	/	-3%	/	0.025µM*
COc1ccc(Cl)cc1C(=O)NNC(=O)CNC(=O)c1ccco1	/	0%	-99*	-8%	5%	/
N=c1c2c(-c3ccccc3)c(-c3ccccc3)oc2ncn1CCCN1CCOCC1	?	0%	12	?	?	8.2µM*
O[C@@H]1[C@@H](O)C=C2CCN3Cc4cc5c(cc4[C@H]1C23)OCO5 (stereo partly drawn)	/	/	-98*	?	3.2µM*	/
COc1ccc(C(=O)N2CCN(c3nc4c(C)c(Cl)ccc4s3)CC2)c(OC)c1	-14%[46.1 µM]	/	-39	?	/	/
O=C(NCc1ccccc1F)C1CCCN(C(=O)N2CCOc3ccccc32)C1 (stereo not drawn)	-4%[46.1 µM]	/	-12	0%	/	/
N/C(=N\OC(=O)c1ccccc1Cl)c1ccccn1	2.1µM*	-18%	25	-89%	21%	?
COc1ccc(CCNC(=O)C2CCCN(c3nc4c(C)cc(C)cc4s3)C2)cc1OC (stereo not drawn)	/	/	55	12%	/	-14%[46.1 µM]
COc1ccccc1NC(=O)CN1C(=O)CC(c2ccc(C)c(C)c2)=Nc2ccccc21	?	/	-5	9%	/	/
COc1cc(Cl)c(NC(=O)CN2C(=O)c3cccnc3Sc3ccccc32)c(OC)c1	0%[46.1 µM]	/	-16	-2%	/	-3%[46.1 µM]
Cc1cc(-c2ccccc2)n(-c2cc(N/N=C/c3ccccc3O)ncn2)n1	4.5µM*	-33%	-96*	?	?	8.9µM*
COc1ccc(NC(=O)CC2C(=O)N(C)C(=S)N2CCc2ccccc2F)cc1 (stereo not drawn)	?	0%	?	0%	?	?
Cc1c(-c2cccc(NC(=O)Nc3ccccc3)c2)nc2ncccn12	16%[46.1 µM]	/	-12	19%	/	/
SMILES	LASV entry inh	SARS PLpro yeast	HCMV inh	FMDV antiviral	HCV inh	Marburg entry inh
CC[C@H]1CC2CN3CCc4c([nH]c5cc(OC)ccc45)[C@](C(=O)OC)(C2)[C@H]13	/	/	/	-21%	35µM*	/
COc1cccc(C2=CC(c3cc(OC)ccc3OC)n3nnnc3N2)c1 (stereo not drawn)	?	-3%	-34	-40%	?	?
Cn1c(CCN2CCN(c3ccccn3)CC2)nc2cc(NC(=O)COc3ccccc3)ccc21	/	0%	?	?	4µM*	/
Cc1ccc(Cl)cc1N1CCN(C(=O)CCS(=O)(=O)c2ccc3c(c2)oc(=O)n3C)CC1	-9%[46.1 µM]	/	5	?	/	/
COc1ccc(Cl)cc1NS(=O)(=O)c1cccc(C(=O)NC2CCN(Cc3ccccc3)CC2)c1	/	/	-13	?	?	/
Cc1nnc(N2CCN(C(=O)Nc3cc(F)ccc3F)CC2)c2nn(-c3ccc(Cl)cc3)c(C)c12	?	/	-30	?	/	/
CC(C)(C)c1ccc(C(O)CCCN2CCC(C(O)(c3ccccc3)c3ccccc3)CC2)cc1 (stereo not drawn)	2.9µM*!	1%	-24	?	2%[8.37 µM]	2.2µM*!
O=C(NCc1ccccc1)C(Nc1ccccc1)c1ccccc1F (stereo not drawn)	/	/	-8	/	/	/
CCC1(c2ccccc2)CN(C)C1=O (stereo not drawn)	/	/	-79*	-22%	/	/
CC1CCc2c(sc3ncnc(NCCN4CCOCC4)c23)C1 (stereo not drawn)	/	-1%	-15	-15%	?	-1%
CCCC1CC(CSC(=N)N)OC1=O (stereo not drawn)	-21%	14µM*	-9	-23%	-13%	?
Cc1ccnc(NC(=O)c2ccc(C(=O)c3ccccc3)cc2)c1	2.2µM*	-15%	5	-39%	5%	6.3µM*
N#C/C(=C\c1cn(-c2ccccc2)nc1-c1ccccc1)S(=O)(=O)c1ccccc1	8%	2%	11	14%	6%	10%
CCOc1ccc(CCNC(=O)c2ccc3c(c2)N(Cc2cccc(Cl)c2)C(=O)c2ccccc2S3(=O)=O)cc1OCC	-18%[46.1 µM]	/	-38	-8%	/	/
COc1ccc(/C=C(\C#N)C(=O)NC(C)c2ccccc2)cc1O (stereo not drawn)	1%	-13%	?	-3%	0%	-7%[46.1 µM]
Cc1ccc(NCCC(=O)c2cccs2)cc1	/	-3%	5	9%	12%	/
COc1ccc(NS(=O)(=O)c2cccc(C(=O)NC3CCN(Cc4ccccc4)CC3)c2)cc1	?	-16%	-65*	-25%	?	?
CCOc1ccc(CNC(=O)Nc2ccc3c(c2)N(C)C(=O)c2ccccc2S3)cc1	-10%[46.1 µM]	/	-62*	?	/	-29%[46.1 µM]
COc1cc(C)c(Br)cc1S(=O)(=O)NCc1cccs1	-14%	3%	?	59%	5%	-1%
COc1ccc(CCC(=O)NC(C)C)cc1	7%	7%	-86*	-3%	-1%	?
